Results reported in PubChem BioAssay AID1159580 (chemical genetic matrix, 2015).
In all, about 5,500 compounds went through this assay and about 2,000 (36%) were called active. Not shown: some 18% with an inconclusive outcome. Rule as the data show it: active = normalized growth mostly below about 0.91 (no sharp cut-off); inconclusive = no clear call, values can overlap the other calls; inactive = mostly above about 0.92. The list shows a part of the results.

Test: chemical genetic growth profiling, strain panel (AID 1159580);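 also: tested at 20 µM; growth read once vehicle control cultures reached saturation at 30 °C; 1 = growth at the plate median or of vehicle wells; lower values mean less growth of the strain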
Details: S. cerevisiae deletion strains, growth OD
[1] = locus YDR150W, strain NUM1, active compounds read low
[2] = locus YGR078C, strain PAC10, active compounds read low
[3] = locus YPL055C, strain LGE1, active compounds read low
[4] = locus YDL101C, strain DUN1, active compounds read low
[5] = locus YHR030C, strain SLT2, active compounds read low

Measured: normalized growth

COc1ccccc1N1CCN(CC(O)COc2cccc3ccccc23)CC1 (stereo not drawn)
inactive: locus YAL040C, strain CLN3, active compounds read low 0.993 | locus YCL061C, strain MRC1 (second series), active compounds read low 0.992 | [1] 0.998 | locus YDR363W, strain ESC2, active compounds read low 0.965 | locus YER002W, strain NOP16, active compounds read low 1.02 | [2] 0.978 | locus YNL175C, strain NOP13, active compounds read low 1.01 | locus YNL197C, strain WHI3, active compounds read low 1.04 | locus YNL224C, strain SQS1, active compounds read low 0.99 | locus YOR083W, strain WHI5 (second series), active compounds read low 1.02 | [3] 0.976

OC(CSc1ccccc1)CN1CCN(c2nc(-c3ccccc3)ns2)CC1 (stereo not drawn)
inactive: locus YAR019C, strain CDC15, active compounds read low 0.991 | locus YBL105C, strain PKC1, active compounds read low 0.977 | locus YBR135W, strain CKS1, active compounds read low 0.993 | locus YBR136W, strain MEC1, active compounds read low 0.977 | locus YBR160W, strain CDC28, active compounds read low 0.982 | locus YDL017W, strain CDC7, active compounds read low 0.989 | locus YDL028C, strain MPS1, active compounds read low 0.99 | [4] 0.98 | locus YDL108W, strain KIN28, active compounds read low 0.99 | locus YDL132W, strain cdc53, active compounds read low 0.996 | locus YDL214C, strain PRR2, active compounds read low 0.932 | locus YDR052C, strain DBF4, active compounds read low 0.981 | locus YDR054C, strain cdc34, active compounds read low 0.977 | locus YDR226W, strain ADK1, active compounds read low 0.989 | locus YDR477W, strain SNF1, active compounds read low 0.931 | locus YER123W, strain YCK3, active compounds read low 0.908 | locus YER133W, strain GLC7, active compounds read low 0.941 | locus YFL009W, strain cdc4, active compounds read low 0.987 | locus YFL029C, strain CAK1, active compounds read low 0.983 | locus YFR003C, strain YPI1, active compounds read low 0.989 | locus YFR019W, strain FAB1, active compounds read low 0.93 | locus YFR028C, strain CDC14, active compounds read low 0.984 | locus YGR040W, strain KSS1, active compounds read low 0.915 | locus YGR052W, strain FMP48, active compounds read low 0.993 | locus YGR092W, strain DBF2, active compounds read low 0.935 | [5] 0.941 | locus YHR079C, strain IRE1, active compounds read low 0.962 | locus YHR082C, strain KSP1, active compounds read low 0.983 | locus YHR205W, strain SCH9, active compounds read low 0.921 | locus YIL147C, strain SLN1, active compounds read low 0.987 | locus YJL095W, strain BCK1, active compounds read low 0.947 | locus YJL128C, strain PBS2, active compounds read low 0.945 | locus YJL157C, strain FAR1, active compounds read low 0.915 | locus YJR016C, strain ILV3, active compounds read low 0.982 | locus YJR066W, strain TOR1 (second series), active compounds read low 0.888 | locus YJR066W, strain TOR1, active compounds read low 1.01 | locus YKL048C, strain ELM1, active compounds read low 0.954 | locus YKL067W, strain YNK1, active compounds read low 0.943 | locus YKL101W, strain HSL1, active compounds read low 0.927 | locus YKL193C, strain SDS22, active compounds read low 0.987 | locus YKL203C, strain TOR2, active compounds read low 0.989 | locus YLR133W, strain CKI1, active compounds read low 0.935 | locus YLR403W, strain SFP1, active compounds read low 0.9 | locus YML070W, strain DAK1, active compounds read low 0.9 | locus YMR001C, strain CDC5, active compounds read low 0.983 | locus YMR205C, strain PFK2 (second series), active compounds read low 0.944 | locus YMR277W, strain FCP1, active compounds read low 0.991 | locus YNL006W, strain LST8, active compounds read low 0.997 | locus YNL020C, strain ARK1, active compounds read low 0.935 | locus YNL161W, strain CBK1, active compounds read low 0.98 | locus YNL183C, strain NPR1, active compounds read low 0.972 | locus YNL207W, strain RIO2, active compounds read low 0.987 | locus YNL222W, strain SSU72, active compounds read low 0.991 | locus YNL307C, strain MCK1 (second series), active compounds read low 0.927 | locus YOL078W, strain AVO1, active compounds read low 0.98 | locus YOL136C, strain PFK27, active compounds read low 0.903 | locus YOR061W, strain CKA2, active compounds read low 0.936 | locus YOR119C, strain RIO1, active compounds read low 0.994 | locus YOR231W, strain MKK1, active compounds read low 0.882 | locus YOR329C, strain SCD5, active compounds read low 0.982 | locus YPL031C, strain PHO85, active compounds read low 0.952 | locus YPL153C, strain RAD53, active compounds read low 0.937 | locus YPL204W, strain HRR25, active compounds read low 0.932 | locus YPL209C, strain IPL1, active compounds read low 0.981 | locus YPL256C, strain CLN2, active compounds read low 0.889 | locus YPR025C, strain CCL1, active compounds read low 0.987 | locus YPR106W, strain ISR1, active compounds read low 0.976 | locus YPR111W, strain DBF20, active compounds read low 0.961 | strain NNK1, active compounds read low 0.973 | strain TSCII, active compounds read low 0.984
active: locus YLR113W, strain HOG1, active compounds read low 0.847

OC(CSc1ccccc1)CN1CCN(c2ccc(C(F)(F)F)cn2)CC1 (stereo not drawn)
inactive: locus YAL013W, strain DEP1, active compounds read low 1.01 | locus YBR229C, strain ROT2, active compounds read low 1 | [4] 1.01 | [1] 0.87 | [2] 1 | locus YHR087W, strain rtc3, active compounds read low 0.994 | locus YJR043C, strain POL32, active compounds read low 0.991 | locus YJR075W, strain HOC1, active compounds read low 1 | locus YLR058C, strain SHM2 (second series), active compounds read low 1.01 | locus YMR219W, strain ESC1, active compounds read low 1 | locus YMR263W, strain SAP30, active compounds read low 0.966 | locus YMR307W, strain GAS1, active compounds read low 0.698 | locus YNL153C, strain GIM3, active compounds read low 1.03 | locus YNL322C, strain KRE1, active compounds read low 1.01 | [3] 0.898
active: locus YDL134C, strain PPH21, active compounds read low 0.185 | locus YEL061C, strain CIN8, active compounds read low 0.657 | [5] 0.203 | locus YLR039C, strain RIC1, active compounds read low 0.591 | locus YLR085C, strain ARP6, active compounds read low 0.387 | locus YLR262C, strain YPT6, active compounds read low 0.468 | locus YML094W, strain GIM5, active compounds read low 0.686 | locus YNL298W, strain CLA4 (second series), active compounds read low 0.601 | locus YNR030W, strain Alg12, active compounds read low 0.668 | locus YPL241C, strain CIN2, active compounds read low 0.763 | locus YPR135W, strain CTF4, active compounds read low 0.442
